Test results: PubChem BioAssay (NCATS)
Results filed as inconclusive are left out. Entries that show only a call come without a potency. The source made the active and inactive calls. Calls follow the shape of the dose curve; as a rule, active = well fitted inhibition curve with a large enough effect; inconclusive = small, poorly fitted or top-dose-only effect; inactive = no such curve, though single readings can be large or run the other way.

Tests used:
[1] = test system: Zika virus NS2B-NS3 protease (unlinked complex); assay: Primary screen GU Rhodamine qHTS for Zika virus inhibitors: Unlinked NS2B-NS3 protease assay (AID 1347159); also: nearly all actives have a fitted effect of over 60% in size; also: potency is read from the fitted curve at half-maximal effect
Procedure, shortened: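 Percent inhibition derives from the 15-min fluorescence change (ex 480, em 540 nm), normalized to no-enzyme and no-inhibitor wells. Reactions contained 25 nM NS2B-NS3 complex and 1.5 microM substrate in 10 mM Tris-HCl pH 8.0.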

[2] = test system: Zika virus NS2B-NS3 protease (linked construct); assay: Primary screen NINDS Rhodamine qHTS for Zika virus inhibitors (AID 1347160); also: nearly all actives have a fitted effect of over 55% in size
Procedure, shortened: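 In 10 mM Tris-HCl pH 8.0 containing 0.01% Tween 20, linked NS2B-NS3 protease (25 nM final) is exposed to test compounds for 15 min. Cleavage of 1.5 microM Rhodamine110 substrate is tracked by fluorescence over 15 min.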

In the case of COc1c(C)c(OCC(O)C(C)(C)O)cc2c1CNC2=O (configuration not stated), the Potency [1] is reported as “inactive” and the Potency [2] is reported as “inactive”.
COc1cc(O)cc(C)c1C(=O)OC1C(CO)OC(n2ccc(=O)[nH]c2=O)C1OC(C)=O (configuration not stated) was tested, and the Potency [1] was “inactive” and the Potency [2] was “inactive”.
For COc1cc(O)c2c(c1)C1(OC2=O)C(C)=CC(=O)C1O (configuration not stated), the Potency [1] was “inactive” and the Potency [2] was “inactive”.
For CC1C2=CC(=O)OC2(O)CC2C1C(OC(=O)c1ccccc1)C(OC(=O)c1ccccc1)C1(O)C2(C)CCC(O)C1(C)C(=O)O (configuration not stated), the Potency [1] was “inactive” and the Potency [2] was “inactive”.
In the case of C=C(C)[C@@H]1CC[C@]2(C(=O)O)CC[C@]3(C)[C@H](CCC4[C@@]5(C)CCC(=O)C(C)(C)C5C(O)C[C@]43C)C12 (some centres not stated), the Potency [1] is reported as “inactive” and the Potency [2] is reported as “inactive”.
For O=C(c1c2ccccc2cc2ccccc12)N1CCC(N2CCC[C@@H](C(=O)N3CCOCC3)C2)CC1, the Potency [1] was “inactive” and the Potency [2] was “inactive”.
For CC1=C2CC(=O)C(C)CC/C=C(\C)CC2(O)OC1=O (configuration not stated), the Potency [1] was “inactive” and the Potency [2] was “inactive”.
With COC(=O)c1cc(OC)cc(OC)c1C(=O)c1c(OC)cc2c(c1O)C1CCC(O)C(C)(O2)O1 (configuration not stated) the Potency [1] was “inactive” and the Potency [2] was “inactive”.
For C[C@@H]1O[C@@H](O[C@H]2[C@H](O)[C@@H](O)[C@H](OC[C@H]3O[C@@H](OC(=O)[C@]45CCC(C)(C)C[C@H]4C4=CCC6[C@@]7(C)C[C@@H](O)[C@H](O)[C@@](C)(CO)C7[C@H](O)C[C@@]6(C)[C@]4(C)CC5)[C@H](O)[C@@H](O)[C@@H]3O)O[C@@H]2CO)[C@H](O)[C@H](O)[C@H]1O (some centres not stated), the Potency [1] was “inactive” and the Potency [2] was “inactive”.
In the case of C/C=C(/C)C(=O)OC1C2OC2C2(CO2)C2C3OC(=O)C(C)C3CCC12C (configuration not stated), the Potency [1] is reported as “inactive” and the Potency [2] is reported as “inactive”.
For Cc1ccc(-n2nc(C(C)(C)C)cc2NC(=O)Nc2cc(COc3cccnc3)[nH]n2)cc1, the Potency [1] was “inactive” and the Potency [2] was “inactive”.
For Cc1c(NC(=O)N2CCOCC2)ccc2c1c1ccccc1n2C(C)C, the Potency [1] was “inactive” and the Potency [2] was “inactive”.
With CCC(=O)OCC(=O)[C@@]1(OC(=O)CC)[C@@H](C)C[C@H]2[C@@H]3CCC4=CC(=O)C=C[C@]4(C)[C@@]3(F)[C@@H](O)C[C@@]21C the Potency [1] was “inactive” and the Potency [2] was “inactive”.
With CC(C)(O)/C=C/C(=O)[C@](C)(O)[C@H]1[C@H](O)C[C@@]2(C)[C@@H]3CC=C4[C@@H](C=C(O[C@@H]5O[C@H](CO)[C@@H](O)[C@H](O)[C@H]5O)C(=O)C4(C)C)[C@]3(C)C(=O)C[C@]12C the Potency [1] was “inactive” and the Potency [2] was “inactive”.
In the case of CC1CCC2C(C(=O)O)=CC3(O)CC(C)(C)CC123 (configuration not stated), the Potency [1] is reported as “inactive” and the Potency [2] is reported as “inactive”.
For O=C(/C=C/c1ccccc1)O[C@@H]1[C@@H](CO)O[C@@](CO)(O[C@H]2O[C@H](CO)[C@@H](O)[C@H](O)[C@H]2O)[C@H]1O, the Potency [1] was “inactive” and the Potency [2] was “inactive”.
C=C1CC[C@]2(C(=O)O[C@@H]3O[C@H](CO)[C@@H](O)[C@H](O)[C@H]3O)CC[C@]3(C)C(=CCC4[C@@]5(C)C[C@H](O)[C@@H](O[C@@H]6O[C@H](C(=O)O)[C@@H](O)[C@H](O)[C@H]6O)[C@](C)(C=O)C5CC[C@]43C)C2C1 (some centres not stated) was tested, and the Potency [1] was “inactive” and the Potency [2] was “inactive”.
NC1=NC2(c3cc(NC(=O)c4ccc(F)cn4)ccc3F)COCC2CS1 (configuration not stated) was tested, and the Potency [1] was “inactive” and the Potency [2] was “inactive”.
For CC1(C)CC[C@]2(C(=O)O[C@@H]3O[C@H](CO)[C@@H](O)[C@H](O)[C@H]3O)[C@H](O)C[C@]3(C)C(=CCC4[C@@]5(C)CC[C@H](O[C@@H]6OC[C@@H](O)[C@H](O)[C@H]6O)[C@@](C)(C(=O)O)C5CC[C@]43C)[C@@H]2C1 (some centres not stated), the Potency [1] was “inactive” and the Potency [2] was “inactive”.
With CC1(C)CC[C@]2(C(=O)O)CC[C@]3(C)C(=CCC4[C@@]5(C)C[C@@H](O)[C@H](O)[C@](C)(CO)C5CC[C@]43C)[C@@H]2[C@@H]1O (some centres not stated) the Potency [1] was “inactive” and the Potency [2] was “inactive”.
With CC1=CC(=O)CC(C)(C)[C@@]1(O)/C=C/C(C)O[C@@H]1O[C@H](CO)[C@@H](O)[C@H](O)[C@H]1O (some centres not stated) the Potency [1] was “inactive” and the Potency [2] was “inactive”.
With COC(=O)C1=COC(OC2OC(CO)C(O)C(O)C2O)C2C(C)C(OC(=O)/C=C/c3ccc(O)cc3)C(O)C12 (configuration not stated) the Potency [1] was 28.2 µM (active) and the Potency [2] was “inactive”.
With COC(=O)Cn1nc(-c2cccc(OC)c2)c2ccccc21 the Potency [1] was “inactive” and the Potency [2] was “inactive”.
In the case of Cc1cn(-c2cc(NC(=O)c3ccc(C)c(Nc4nccc(-c5cnccn5)n4)c3)cc(C(F)(F)F)c2)cn1, the Potency [1] is reported as “inactive” and the Potency [2] is reported as “inactive”.
COc1c2c(c(C)c3c1C(=O)OC3)OC1(C)CC(O)C34OC(O)(CCC3(C)C1C2)OC4(C)C (configuration not stated) was tested, and the Potency [1] was “inactive” and the Potency [2] was “inactive”.
For CN1C(=O)N(c2cc(Cl)cc(Cl)c2)C(=O)[C@@]1(C)Cc1ccc(Br)cc1, the Potency [1] was “inactive” and the Potency [2] was “inactive”.
